Experiments:
Assay in all cases: log2 ratio of Biotin-Ahx-Ub-VS probe labelling (compound/DMSO); higher = less target engagement, active = hit call of the paper (q ≤ 0.05, log2 ratio ≤ -1)
Details in all cases: treatment time: 3 h
[1] = compound: CCC1N(CCc2sccc12)C(=O)CCl
Procedure, shortened: (§1)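 Compound at 50 or 200 µM, or DMSO, was applied for 3 h in triplicate to HEK293T lysate (495 µg per sample, Tris/CHAPS/IGEPAL buffer with protease inhibitors), after which Biotin-Ahx-Ub-VS was added at 0.5 µM final for 1 h. The labelled DUBs were pulled down with NeutrAvidin, digested with LysC and trypsin, and run by diaPASEF LC-MS/MS. Ratios are averaged base-two logs of compound over DMSO from median-normalised label-free quantities by unpaired t-test, counting only proteins with at least 2 unique peptides.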

[2] = compound: CN1c2ccccc2C(CS1(=O)=O)NC(=O)CCl
Procedure, shortened: as §1

[3] = compound: Cl.ClCC(=O)N1CCc2ncncc2C1
Procedure, shortened: as §1

[4] = compound: Cl.Cn1ncc2C(CCCc12)NC(=O)CCl
Procedure, shortened: as §1

[5] = compound: ClCC(=O)NC1CCOc2ccccc12
Procedure, shortened: as §1

[6] = compound: ClCC(=O)NC1CCCc2ccccc12
Procedure, shortened: (§2)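 These values are averaged ratios of compound to vehicle, tested by unpaired t-test. HEK293T lysate (495 µg per sample) was preincubated in triplicate with compound across a concentration series or vehicle for 3 h and then with Biotin-Ahx-Ub-VS at 0.5 µM final for 1 h. Deubiquitinases carrying the probe were NeutrAvidin-enriched, digested with LysC and trypsin, and measured by diaPASEF LC-MS/MS. Ratios are expressed as log2 from global-median-normalised Spectronaut label-free quantities, and only proteins with two or more unique peptides were included.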

[7] = compound: ClCC(=O)N[C@@H]1CCCc2ccccc12
Procedure, shortened: as §2

[8] = compound: ClCC(=O)N[C@H]1CCCc2ccccc12
Procedure, shortened: as §2

[9] = compound: CCC1N(CCc2cc(OC)c(Cl)cc12)C(=O)CCl
Procedure, shortened: as §1

[10] = compound: CCCC1N(CCc2cc(OC)c(OC)cc12)C(=O)CCl
Procedure, shortened: as §1

[11] = compound: CN(Cc1cccc(Br)c1)C(=O)CCl
Procedure, shortened: as §1

[12] = compound: CN(Cc1ccccc1)C(=O)CCl
Procedure, shortened: as §1

[13] = compound: COc1ccc(CN(C)C(=O)CCl)cc1
Procedure, shortened: as §1

[14] = compound: COc1cccc(CN(CCCc2ccccc2)C(=O)CCl)c1
Procedure, shortened: as §1

[15] = compound: ClCC(=O)N1CCc2cc(Cl)c(Cl)cc2C1
Procedure, shortened: as §1

[16] = compound: ClCC(=O)N1CCc2nc(ncc2C1)-c1ccccc1
Procedure, shortened: as §1

[17] = compound: ClCC(=O)N1CCc2nocc2C1
Procedure, shortened: as §1

[18] = compound: ClCC(=O)N1CCc2scc(Br)c2C1
Procedure, shortened: as §1

[19] = compound: ClCC(=O)NC(C1CCCC1)c1cccs1
Procedure, shortened: as §1

Measured: log2 ratio of Biotin-Ahx-Ub-VS probe labelling

USP9X (UniProt Q93008)
Chain of UniProt Q93008 (Q93008 whole entry): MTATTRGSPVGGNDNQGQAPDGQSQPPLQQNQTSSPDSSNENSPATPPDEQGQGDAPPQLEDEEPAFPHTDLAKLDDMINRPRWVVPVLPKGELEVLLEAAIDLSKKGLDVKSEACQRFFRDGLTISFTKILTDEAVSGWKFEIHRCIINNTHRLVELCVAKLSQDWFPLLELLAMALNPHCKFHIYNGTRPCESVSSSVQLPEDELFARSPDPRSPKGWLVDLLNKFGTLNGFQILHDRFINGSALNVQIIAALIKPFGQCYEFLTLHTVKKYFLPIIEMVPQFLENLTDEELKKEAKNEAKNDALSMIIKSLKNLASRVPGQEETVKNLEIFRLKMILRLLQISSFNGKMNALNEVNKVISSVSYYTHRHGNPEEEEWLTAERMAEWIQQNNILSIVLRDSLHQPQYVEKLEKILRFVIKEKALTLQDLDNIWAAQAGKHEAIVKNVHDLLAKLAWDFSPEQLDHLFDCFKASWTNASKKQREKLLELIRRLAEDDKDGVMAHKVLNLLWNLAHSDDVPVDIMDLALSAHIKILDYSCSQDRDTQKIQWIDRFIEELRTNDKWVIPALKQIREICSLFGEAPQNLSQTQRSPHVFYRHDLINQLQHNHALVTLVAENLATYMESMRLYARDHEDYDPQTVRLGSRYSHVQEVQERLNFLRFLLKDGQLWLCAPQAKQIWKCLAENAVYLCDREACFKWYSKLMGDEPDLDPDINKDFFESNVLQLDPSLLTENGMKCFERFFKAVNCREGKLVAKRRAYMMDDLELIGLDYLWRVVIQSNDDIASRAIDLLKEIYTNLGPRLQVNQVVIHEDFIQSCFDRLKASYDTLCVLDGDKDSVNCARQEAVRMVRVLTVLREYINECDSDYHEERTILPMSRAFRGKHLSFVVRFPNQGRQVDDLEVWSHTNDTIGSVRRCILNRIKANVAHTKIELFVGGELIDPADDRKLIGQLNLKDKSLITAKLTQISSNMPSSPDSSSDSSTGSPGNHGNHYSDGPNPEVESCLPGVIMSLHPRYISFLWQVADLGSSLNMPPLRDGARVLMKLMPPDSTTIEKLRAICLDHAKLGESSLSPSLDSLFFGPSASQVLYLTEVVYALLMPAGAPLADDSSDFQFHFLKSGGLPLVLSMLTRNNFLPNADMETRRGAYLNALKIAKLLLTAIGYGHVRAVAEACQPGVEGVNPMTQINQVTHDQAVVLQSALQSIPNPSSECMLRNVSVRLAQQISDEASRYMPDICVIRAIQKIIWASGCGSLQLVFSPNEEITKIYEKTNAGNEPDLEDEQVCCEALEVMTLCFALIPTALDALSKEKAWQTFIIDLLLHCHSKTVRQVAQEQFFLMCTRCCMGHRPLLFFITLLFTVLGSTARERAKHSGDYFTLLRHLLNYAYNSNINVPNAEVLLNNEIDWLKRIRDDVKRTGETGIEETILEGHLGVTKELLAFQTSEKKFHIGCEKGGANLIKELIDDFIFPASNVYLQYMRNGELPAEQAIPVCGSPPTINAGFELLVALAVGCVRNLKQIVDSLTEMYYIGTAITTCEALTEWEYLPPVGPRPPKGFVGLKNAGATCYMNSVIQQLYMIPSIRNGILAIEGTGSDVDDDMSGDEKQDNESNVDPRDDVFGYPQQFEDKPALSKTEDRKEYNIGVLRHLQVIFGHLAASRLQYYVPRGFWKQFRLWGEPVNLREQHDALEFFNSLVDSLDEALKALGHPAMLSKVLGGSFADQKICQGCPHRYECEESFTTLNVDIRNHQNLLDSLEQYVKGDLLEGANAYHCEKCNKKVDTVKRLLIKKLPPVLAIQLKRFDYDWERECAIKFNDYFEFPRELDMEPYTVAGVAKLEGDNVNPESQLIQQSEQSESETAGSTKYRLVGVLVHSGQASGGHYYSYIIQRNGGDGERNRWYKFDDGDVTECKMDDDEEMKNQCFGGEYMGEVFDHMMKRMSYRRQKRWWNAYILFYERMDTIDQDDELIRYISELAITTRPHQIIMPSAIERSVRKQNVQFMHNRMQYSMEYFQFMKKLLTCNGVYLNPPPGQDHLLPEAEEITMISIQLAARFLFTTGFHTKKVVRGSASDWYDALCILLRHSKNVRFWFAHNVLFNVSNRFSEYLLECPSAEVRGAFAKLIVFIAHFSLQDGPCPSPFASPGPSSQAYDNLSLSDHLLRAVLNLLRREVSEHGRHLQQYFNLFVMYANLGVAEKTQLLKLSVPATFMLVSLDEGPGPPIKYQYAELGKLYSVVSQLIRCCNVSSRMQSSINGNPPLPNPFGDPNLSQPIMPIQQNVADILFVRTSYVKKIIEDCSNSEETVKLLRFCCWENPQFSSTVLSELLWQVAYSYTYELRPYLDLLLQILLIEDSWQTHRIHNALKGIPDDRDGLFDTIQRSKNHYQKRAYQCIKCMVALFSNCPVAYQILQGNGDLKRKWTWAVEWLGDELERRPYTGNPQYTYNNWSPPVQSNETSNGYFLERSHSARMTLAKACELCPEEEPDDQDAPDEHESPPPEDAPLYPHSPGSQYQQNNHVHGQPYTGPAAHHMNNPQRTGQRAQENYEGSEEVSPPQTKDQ
inactive: [1]; compound concentration: 50uM -0.0428 | [1]; compound concentration: 200uM -0.401 | [2]; compound concentration: 50uM -0.081 | [2]; compound concentration: 200uM -0.107 | [3]; compound concentration: 50uM -0.026 | [3]; compound concentration: 200uM -0.376 | [4]; compound concentration: 50uM 0.251 | [4]; compound concentration: 200uM 0.139 | [5]; compound concentration: 50uM 0.133 | [5]; compound concentration: 200uM -0.133 | [6]; compound concentration: 0.78uM -0.00765 | [6]; compound concentration: 1.56uM 0.093 | [6]; compound concentration: 3.13uM -0.0291 | [6]; compound concentration: 6.25uM 0.0092 | [6]; compound concentration: 12.5uM -0.0222 | [6]; compound concentration: 25uM -0.0898 | [6]; compound concentration: 50uM -0.0629 | [6]; compound concentration: 100uM -0.0253 | [6]; compound concentration: 200uM -0.0679 | [7]; compound concentration: 0.78uM -0.0702 | [7]; compound concentration: 1.56uM 0.0356 | [7]; compound concentration: 3.13uM 0.00372 | [7]; compound concentration: 6.25uM -0.00489 | [7]; compound concentration: 12.5uM -0.0481 | [7]; compound concentration: 25uM -0.0408 | [7]; compound concentration: 50uM -0.128 | [7]; compound concentration: 100uM -0.121 | [7]; compound concentration: 200uM -0.242 | [8]; compound concentration: 0.78uM -0.0701 | [8]; compound concentration: 1.56uM 0.0195 | [8]; compound concentration: 3.13uM 0.0203 | [8]; compound concentration: 6.25uM 0.0759 | [8]; compound concentration: 12.5uM -0.0293 | [8]; compound concentration: 25uM -0.0731 | [8]; compound concentration: 50uM -0.0138 | [8]; compound concentration: 100uM -0.119 | [8]; compound concentration: 200uM -0.256 | [9]; compound concentration: 50uM -0.0734 | [9]; compound concentration: 200uM -0.969 | [10]; compound concentration: 50uM -0.249 | [10]; compound concentration: 200uM -0.82 | [11]; compound concentration: 50uM -0.128 | [11]; compound concentration: 200uM -0.446 | [12]; compound concentration: 50uM -0.193 | [12]; compound concentration: 200uM -0.435 | [13]; compound concentration: 50uM -0.101 | [13]; compound concentration: 200uM -0.202 | [14]; compound concentration: 50uM -0.221 | [15]; compound concentration: 50uM -0.225 | [16]; compound concentration: 50uM 0.0933 | [16]; compound concentration: 200uM -0.622 | [17]; compound concentration: 50uM -0.15 | [17]; compound concentration: 200uM -0.284 | [18]; compound concentration: 50uM -0.229 | [19]; compound concentration: 50uM -0.00568 | [19]; compound concentration: 200uM -0.248
active: [14]; compound concentration: 200uM -1.31 | [15]; compound concentration: 200uM -1.96 | [18]; compound concentration: 200uM -1.13

Source: the supplement of paper PMC11732987, “Enantioselective OTUD7B fragment discovery through chemoproteomics screening and high-throughput optimisation” (Communications Chemistry, 2025)
